Laboratory results as given in publication PMC4336329 (PLoS ONE, 2015).
Screen size: about 310,000 compounds; about 14,000 (4.5%) showed an effect of 50% or more. The effect is printed as a negative number. The full list was thinned out, with strong results kept by preference.

target: human ether-à-go-go-related gene (hERG) potassium channel (human, UniProt Q12809); test: primary screen, population patch clamp on CHO cells stably expressing hERG; higher = less effect of the substance
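Further: peak tail current of the secondary pulse compared with the same well before compound.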

Sequence of human ether-à-go-go-related gene (hERG) potassium channel (Q12809 whole entry, looked up): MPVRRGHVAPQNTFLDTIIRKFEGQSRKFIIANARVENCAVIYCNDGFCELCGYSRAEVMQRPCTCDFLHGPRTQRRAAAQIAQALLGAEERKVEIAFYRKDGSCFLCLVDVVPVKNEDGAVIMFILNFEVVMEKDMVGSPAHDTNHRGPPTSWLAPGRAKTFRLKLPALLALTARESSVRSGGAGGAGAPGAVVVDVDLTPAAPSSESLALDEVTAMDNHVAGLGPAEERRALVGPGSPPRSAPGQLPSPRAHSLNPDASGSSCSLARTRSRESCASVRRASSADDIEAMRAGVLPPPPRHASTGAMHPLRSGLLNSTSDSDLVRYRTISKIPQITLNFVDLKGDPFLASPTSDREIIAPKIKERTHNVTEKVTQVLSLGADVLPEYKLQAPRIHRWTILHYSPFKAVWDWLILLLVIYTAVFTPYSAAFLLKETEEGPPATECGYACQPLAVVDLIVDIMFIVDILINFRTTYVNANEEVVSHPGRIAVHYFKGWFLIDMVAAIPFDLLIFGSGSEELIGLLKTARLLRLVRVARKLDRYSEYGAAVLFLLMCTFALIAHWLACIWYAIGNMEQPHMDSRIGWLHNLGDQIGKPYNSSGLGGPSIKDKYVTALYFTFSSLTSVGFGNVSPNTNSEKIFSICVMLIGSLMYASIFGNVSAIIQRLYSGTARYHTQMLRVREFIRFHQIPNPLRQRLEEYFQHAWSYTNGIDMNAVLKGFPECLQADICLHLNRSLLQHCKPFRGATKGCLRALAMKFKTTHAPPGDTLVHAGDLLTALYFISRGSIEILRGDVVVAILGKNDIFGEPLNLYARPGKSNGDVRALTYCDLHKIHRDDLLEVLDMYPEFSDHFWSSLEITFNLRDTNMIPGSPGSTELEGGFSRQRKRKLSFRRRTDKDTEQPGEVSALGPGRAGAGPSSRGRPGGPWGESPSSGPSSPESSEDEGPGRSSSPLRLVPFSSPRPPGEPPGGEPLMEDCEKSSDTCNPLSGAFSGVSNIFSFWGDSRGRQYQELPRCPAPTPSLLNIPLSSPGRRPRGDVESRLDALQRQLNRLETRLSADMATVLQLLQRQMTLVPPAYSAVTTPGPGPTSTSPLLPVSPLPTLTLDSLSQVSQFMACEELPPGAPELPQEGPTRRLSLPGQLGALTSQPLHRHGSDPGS

| Compound | hERG current change (%, negative = inhibition) at 10uM [%] |
| --- | --- |
| O=C(NCC1CCCO1)c1ccc2c(=O)n(CC3CCCO3)c(=S)[nH]c2c1 (centres unmarked) | 6.52 |
| COc1ccc(CN(C)CC2CCCN(CCc3ccc(F)cc3)C2)cc1OC (centres unmarked) | -64.8 |
| C[C@]12CC[C@H](O)C[C@H]1CC[C@@H]1C2CC[C@]2(C)[C@@H](C3=CC(=O)OC3)[C@@H](O)C[C@]12O (some centres unmarked) | 21.1 |
| O=C1Nc2ccccc2N(O)N1c1cc(-c2ccc(Cl)cc2)[nH]n1 | 22.9 |
| O=C(/C=C/c1ccc([N+](=O)[O-])cc1)NCCc1ccc(F)cc1 | -60.3 |
| c1cnc(NCCNc2ncccn2)nc1 | 9.05 |
| COc1cc(CCC(=O)Nc2ccc(C)c(S(=O)(=O)N3CCCCCC3)c2)cc(OC)c1OC | -6.5 |
| CC[C@@H](C)C(NC(=O)OC(C)(C)C)c1cn([C@@H](Cc2cc3ccccc3[nH]2)C(=O)N2CCN(C(=O)OC(C)(C)C)CC2)nn1 (some centres unmarked) | -13.4 |
| CCCCN(CC)Cc1ccc(CNC(=O)Nc2ccc(Cl)cc2)o1 | -61.9 |
| Cc1ccc2nc3c(c(Nc4cccc(O)c4)c2c1)CCC3.Cl | -70 |
| CCCOc1ccc(C2c3c(oc4ccccc4c3=O)C(=O)N2CCCN2CCOCC2)cc1 (centres unmarked) | -6.76 |
| Cc1ccc(OCCn2c(C)nc3ccccc32)cc1 | 3.94 |
| C=CCNc1nc2c(c(=O)[nH]c(=O)n2C)n1CCCCC | -12.1 |
| CN(C)c1cc(C(F)(F)F)nc(-c2ccccn2)n1 | -0.728 |
| CO/N=C(\Cn1ncc(N2CCCC2)c(Br)c1=O)c1ccc(Cl)cc1 | -57.5 |
| COc1ccc(-c2cc(=O)c3cc(OC)c(OC)cc3[nH]2)cc1 | -5.83 |
| Clc1ccc2c(NNc3ccccc3Cl)ccnc2c1 | 7.9 |
| CCc1nc(SCC(=O)N2CCC(C)CC2)c2c(=O)n(C)c(=O)n(C)c2n1 | -11.6 |
| COc1ccc(-c2nnc(SCc3nnc(-c4ccccc4)o3)n2C)cc1OC | -54.3 |
| O=C(CSc1ccc2nnc(-c3ccccn3)n2n1)NCc1ccco1 | -63.1 |
| COc1cc2c(cc1OC)CN(C(=O)CCNS(=O)(=O)c1ccc(Br)cc1)CC2 | -36.8 |
| O=C(NC12CC3CC(CC(C3)C1)C2)c1ccccc1 | 6.99 |

| Compound | hERG current change (%, negative = inhibition) at 10uM [%] |
| --- | --- |
| CN1CCc2c(sc3c2C(=O)NC(c2ccccn2)N3)C1 (centres unmarked) | -1.35 |
| COc1ccc(NC(=O)C2CCC(=O)N2S(=O)(=O)c2ccc(C)cc2)c(OC)c1 (centres unmarked) | -11 |
| Cc1ccc(NC(=O)C2CCCN2C(=O)OCc2ccccc2)c(C)c1 (centres unmarked) | 12.7 |
| COc1cc(NC(=O)c2cccnc2)c(Cl)cc1NC(=O)c1ccc(Cl)cc1 | -0.00342 |
| O=C(Nc1ccc2nc(-c3ccccn3)c(-c3ccccn3)nc2c1)N1CCOCC1 | 5.82 |
| Cc1cc(Nc2ccc(Br)cc2F)n2nc(C)nc2n1 | -21.5 |
| CCCCn1c(=N)n(CC(O)COc2cccc(C)c2)c2ccccc21.Cl (centres unmarked) | -72.6 |
| COc1ccc2cc(C(=O)/C=C/c3cc(OC)c(O)c(OC)c3)ccc2c1 | 8.79 |
| C#Cc1cccc(C(=O)NC2CCCN(C3Cc4ccccc4C3)C2)c1 (centres unmarked) | -64.4 |
| CC(C)COC(=O)C1C2C=CC3(CN(C4CCCC4)C(=O)C13)O2 (centres unmarked) | -15.4 |
| CCN(CCN1CCCC1)C(=O)C1CCC(=O)N(CCCN2CCOCC2)C1 (centres unmarked) | 12.8 |
| CCN(Cc1ccccc1)C(=O)c1ccc(N(C)S(=O)(=O)c2ccc(C)cc2)cc1 | -38.7 |
| O=C(/C=C/c1ccc(Cl)cc1Cl)N1CCc2ccccc21 | -1.39 |
| CC(=O)N1c2c(cc(Br)cc2S(=O)(=O)NCc2ccc(C)cc2)CC1C (centres unmarked) | -59.5 |
| Br.CCc1ccc(C2=CSC3=NCCN23)cc1 | -14.7 |
| CCCS(=O)(=O)N1CCC(C(=O)N2CCC(Cc3ccccc3)CC2)CC1 | -63 |
| COC(=O)C1=C(N)N(c2ccccc2C(F)(F)F)C2=C(C(=O)CCC2)C1c1ccc2c(c1)OCO2 (centres unmarked) | 20.5 |
| O=C(CN1CCCCCC1)Nc1ccc(Br)cc1 | -32.3 |
| O=C(N/N=C/c1cccnc1)c1cc(-c2cccs2)nc2ccccc12 | -20 |
| OCCN=C1CCCc2c1[nH]c1ccc(Cl)cc21 | -18 |
| CC(C)N1CCN(Cc2cccc([N+](=O)[O-])c2)CC1 | -2.13 |
| CC(C)OCCCNC(=O)c1cc(-c2cccnc2)nc2ccccc12 | -21.4 |

| Compound | hERG current change (%, negative = inhibition) at 10uM [%] |
| --- | --- |
| OC1CCCN(CC(O)COc2ccc(-c3ccccc3)cc2)C1 (centres unmarked) | -52.9 |
| CCOC(=O)C1CCCN(C(=O)Cn2cnc3c2c(=O)n(C)c(=O)n3C)C1 (centres unmarked) | 20.3 |
| O=C(Nc1cc2c(oc1=O)CCCC2=O)c1cccc(Cl)c1 | 4.61 |
| COc1ccc(Cn2c(O)c(C=Nc3ccc(O)cc3)c3ccccc3c2=O)cc1 | 1.27 |
| Cc1ccc(OCCCCCN2CCOCC2)cc1 | 4.39 |
| O=C(C1CCN(S(=O)(=O)c2ccc(Br)s2)CC1)N1CCN(c2ccccc2)CC1 | -10.5 |
| NS(=O)(=O)c1ccc(CCNC(=O)CN2C(=O)c3ccccc3S2(=O)=O)cc1 | 1.3 |
| CN1CCN(c2ccc([N+](=O)[O-])c3cccnc23)CC1 | -41.5 |
| Cc1ccc(C(=O)NC(C)c2ccc(-n3ccnc3)cc2)c(C)c1 (centres unmarked) | -57.4 |
| O=C(C1CCCC1)N1CCN(S(=O)(=O)c2ccc(F)cc2)CC1 | 15.9 |
| CCCCCn1c(=O)c(C(=O)OCC)c(Cl)c2ccccc21 | -73.8 |
| O=C(CCCCl)Nc1c2c(nn1-c1ccccc1)CSC2 | -0.0485 |
| C=CCn1c(SCC(=O)NCc2ccc3c(c2)OCO3)nnc1-c1cccnc1 | -0.64 |
| N=c1c(S(=O)(=O)c2ccc(Cl)cc2)cc2c(=O)n3ccccc3nc2n1C1CCCC1 | 14 |
| Cc1ccc(C(=O)N/C(=C/c2ccco2)C(=O)NCc2ccco2)cc1 | -12 |
| Cc1ccc(C(=O)c2ccccc2C(=O)O)c(O)c1 | 1.4 |
| Cc1ccc(C(=O)/C=C/c2ccc(-c3ccccc3[N+](=O)[O-])o2)cc1 | 12.5 |
| CC(C)(C)c1ccc(C(=O)NCCC(=O)N2CCCC2)cc1 | 16.4 |
| O=P(NS(=O)(=O)c1ccc(Br)cc1)(Oc1ccccc1)Oc1ccccc1 | 12.2 |
| O=C(CCNS(=O)(=O)c1ccccc1)Nc1ccc(Cl)cc1C(=O)c1ccccc1 | -32.9 |
| Cc1ccc(-c2csc(=S)n2CC(=O)OCC(=O)NC(C)C(C)C)cc1 (centres unmarked) | 3.12 |
| Cc1sc2ncnc(OCC(=O)NCc3cccs3)c2c1C | 6.03 |

| Compound | hERG current change (%, negative = inhibition) at 10uM [%] |
| --- | --- |
| NC(=O)/C(=C/c1ccco1)NC(=O)/C=C/c1ccccc1 | -5.56 |
| COc1ccc2cc(C(=O)C3CCCN(C(=O)c4cc(=O)n(C)c(=O)n4C)C3)ccc2c1 (centres unmarked) | -38.4 |
| CCOC(=O)c1cnc2c(C(=O)OC)cccc2c1NCCN1CCOCC1 | -70 |
| O=C(Cn1cc(SCc2ccc(F)cc2)c2ccccc21)N1CCOCC1 | -29.9 |
| COCCn1c(Cc2ccccc2)nnc1SCC(=O)N1CCCCC1C (centres unmarked) | 7.49 |
| COc1ccccc1C(=O)Nc1ccnn1C1CCN(C)CC1 | -32.7 |
| O=C(CN(C(=O)CCC(=O)Nc1nccs1)c1ccc(F)cc1)NCc1ccc(F)cc1 | 16.8 |
| O=C(CN1CCCC1)Nc1c(C(=O)C2CC2)oc2ccccc12 | -9.92 |
| O=C(O)c1nn(-c2ccccc2)nc1-c1nn(-c2ccccc2)nc1C(=O)O | 19.7 |
| COc1ccc2cc(CN(CC3CCCO3)S(=O)(=O)c3ccccc3Cl)c(=O)[nH]c2c1 (centres unmarked) | -36.7 |
| C=CCn1c(O)c(C=NC2CCN(Cc3ccccc3)CC2)c(=O)[nH]c1=O | -33.5 |
| CNS(=O)(=O)c1cccc(C(=O)NCC2(N3CCCCC3)CCCCC2)c1 | -18.3 |
| c1ccc(C2Nc3ccccc3-c3nc4ccccc4n32)cc1 (centres unmarked) | -18.1 |
| O=C(/C=C/c1ccccc1)OCc1cnc(Cl)s1 | -6.4 |
| CCOCCN1CCN(c2c(CC)c(C)nc3cc(-c4cc(OC)cc(OC)c4)nn23)CC1 | -72.4 |
| CCOC(=O)N1CCC(NC(=O)C2CCCN(c3nc4ccccc4o3)C2)CC1 (centres unmarked) | -28.4 |
| COc1ccc(C2(c3ccc(OC)cc3)NC(=O)N(CC(=O)Nc3ccc(OC)c(OC)c3)C2=O)cc1 | -2.49 |
| Cc1nn2c(NCc3ccccn3)c3c(nc2c1-c1ccccc1)CCC3 | -51 |
| CC1CCN(C(=O)CN2C(=O)C(=O)N(C(C)C)C2=O)c2ccccc2S1 (centres unmarked) | -4.64 |
| Cc1ccc(CN2CCN(C(=O)c3ccncc3)CC2)cc1.O=C(O)C(=O)O | -0.159 |
